Test results reported in PubChem BioAssay (Tox21).
Records with an inconclusive call do not appear. Where a call stands in place of a potency, no number is given. Active and inactive are the calls of the source. Unless noted, calls come from the whole dose curve; as a rule, active = well fitted curve in the direction sought with a large enough effect in the repeat runs; inconclusive = weak or mixed curves; inactive = no such curve, though single readings can be large; an effect the other way counts as inactive or inconclusive.

Key:
[1] = qHTS assay to test for compound auto fluorescence at 535 nm (green) in HEK293 cells (AID 720680)
[2] = qHTS assay to test for compound auto fluorescence at 460 nm (blue) in HEK293 cell free culture (AID 720681)
In short: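 Blue fluorescence (Ex 405/Em 460 nm, triamterene-equivalent) was read immediately after pin transfer of compound or DMSO into medium (DMEM, 10% FBS) without cells.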

[3] = qHTS assay to test for compound auto fluorescence at 535 nm (green) in HEK293 cell free culture (AID 720682)
In short: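 Each library compound, or DMSO control, is added by pintool to medium alone, comprising DMEM and 10% FBS. Emission at 535 nm following 485 nm excitation is quantified against fluorescein.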

[4] = qHTS assay to test for compound auto fluorescence at 590 nm (red) in HEK293 cell free culture (AID 720683)
In short: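 Red-channel autofluorescence of compounds in culture medium (DMEM, 10% FBS), no cells, measured at 540/590 nm. Rose Bengal sodium is the reference fluorophore for equivalence.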

[5] = qHTS assay to test for compound auto fluorescence at 590 nm (red) in HepG2 cell free culture (AID 720684)
In short: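 Cell-free; medium MEM + 10% FBS; compound or DMSO added by pintool; read Ex 540/Em 590 nm; Rose Bengal sodium as red reference fluorophore.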

[6] = qHTS assay to test for compound auto fluorescence at 460 nm (blue) in HepG2 cell free culture (AID 720685)
In short: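 Cell-free plates of MEM plus 10% FBS received 23 nL compound or DMSO vehicle; blue-channel (405/460 nm) intensity scored against triamterene as reference fluorophore.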

[7] = qHTS assay to test for compound auto fluorescence at 535 nm (green) in HepG2 cell free culture (AID 720686)
[8] = qHTS assay to test for compound auto fluorescence at 460 nm (blue) in HepG2 cells (AID 720687)
In short: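 Blue-channel autofluorescence (Ex/Em 405/460 nm, triamterene-equivalent) was measured after 1 hr compound exposure at 37 C, 5% CO2. Cells were HepG2, plated overnight at 37 C in MEM plus 10% FBS.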

[9] = qHTS assay to identify small molecule antagonists of the glucocorticoid receptor (GR) signaling pathway - cell viability counter screen (AID 720693); note: nearly all actives have a fitted effect of over 55% in size; note: potency is the fitted concentration of half-maximal effect
[10] = qHTS assay for identifying genotoxic compounds that show differential cytotoxicity against isogenic chicken DT40 cell lines with known DNA damage response pathways - wild type cell line (AID 743012); note: nearly all actives have a fitted effect of over 60% in size; note: potency is the fitted concentration of half-maximal effect
In short: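 CellTiter-Glo luminescence readout of viability in wild type DT40 cells after 40 h compound exposure at 37 C/5% CO2; 300 cells/well; reagent incubated 30 min at room temperature before reading.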

[11] = qHTS assay for identifying genotoxic compounds that show differential cytotoxicity against isogenic chicken DT40 cell lines with known DNA damage response pathways - Rev3 mutant cell line (AID 743014); note: nearly all actives have a fitted effect of over 55% in size; note: potency is the fitted concentration of half-maximal effect
[12] = qHTS assay for identifying genotoxic compounds that show differential cytotoxicity against isogenic chicken DT40 cell lines with known DNA damage response pathways - Rad54/Ku70 mutant cell line (AID 743015); note: nearly all actives have a fitted effect of over 60% in size; note: potency is the fitted concentration of half-maximal effect
[13] = qHTS assay to identify small molecule antagonists of the androgen receptor (AR) signaling pathway - cell viability counter screen (AID 743033; note: nearly all actives have a fitted effect of over 45% in size; note: potency is the fitted concentration of half-maximal effect)
[14] = qHTS assay to identify small molecule antagonists of the androgen receptor (AR) signaling pathway using the MDA cell line - cell viability counter screen (AID 743041; note: nearly all actives have a fitted effect of over 45% in size; note: potency is the fitted concentration of half-maximal effect)
In short: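 Viability read by CellTiter-Fluor fluorescence in the same wells as the antagonist screen, added after 15.5 h of a 16 h, 37C exposure. Human breast carcinoma MDA-kb2 AR-luc cells, compounds co-dosed with agonist R1881.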

[15] = target: Androgen receptor (Homo sapiens) (UniProt P10275); experiment: qHTS assay to identify small molecule agonists of the androgen receptor (AR) signaling pathway using the MDA cell line (AID 743040; note: nearly all actives have a fitted effect of over 20% in size)
Sequence of Androgen receptor (Homo sapiens) (P10275 whole entry, looked up): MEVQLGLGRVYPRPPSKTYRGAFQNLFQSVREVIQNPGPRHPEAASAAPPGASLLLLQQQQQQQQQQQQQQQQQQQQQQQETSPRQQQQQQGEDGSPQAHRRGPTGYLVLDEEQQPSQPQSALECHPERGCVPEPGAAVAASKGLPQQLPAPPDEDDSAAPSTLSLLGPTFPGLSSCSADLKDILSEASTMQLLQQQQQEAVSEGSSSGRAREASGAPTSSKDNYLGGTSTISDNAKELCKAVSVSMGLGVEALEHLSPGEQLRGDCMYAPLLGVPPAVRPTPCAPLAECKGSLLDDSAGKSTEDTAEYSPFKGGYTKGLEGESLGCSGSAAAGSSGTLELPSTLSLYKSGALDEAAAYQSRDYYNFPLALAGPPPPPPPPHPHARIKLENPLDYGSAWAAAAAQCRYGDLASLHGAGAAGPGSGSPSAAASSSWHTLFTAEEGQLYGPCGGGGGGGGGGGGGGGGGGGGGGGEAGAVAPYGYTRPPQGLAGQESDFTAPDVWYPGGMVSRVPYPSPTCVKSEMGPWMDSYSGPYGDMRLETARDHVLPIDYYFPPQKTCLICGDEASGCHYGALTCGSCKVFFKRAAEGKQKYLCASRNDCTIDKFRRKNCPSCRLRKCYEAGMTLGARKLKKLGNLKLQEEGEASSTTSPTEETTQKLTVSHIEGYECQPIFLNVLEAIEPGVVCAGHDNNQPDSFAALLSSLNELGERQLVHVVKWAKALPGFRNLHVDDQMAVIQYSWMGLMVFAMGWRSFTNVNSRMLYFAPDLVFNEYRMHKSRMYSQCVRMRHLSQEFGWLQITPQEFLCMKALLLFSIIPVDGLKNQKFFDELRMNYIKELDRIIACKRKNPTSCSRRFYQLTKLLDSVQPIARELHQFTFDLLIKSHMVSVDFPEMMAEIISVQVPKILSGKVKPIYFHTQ
In short: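 Luciferase agonist assay: 16 h compound exposure at 37C without CO2 in MDA-kb2 AR-luc cells, whose MMTV promoter responds to both AR and GR. Luminescence measured after 30 min room-temperature incubation with ONE-Glo.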

[16] = target: Androgen receptor (Homo sapiens) (UniProt P10275); experiment: qHTS assay to identify small molecule antagonists of the androgen receptor (AR) signaling pathway using the MDA cell line (AID 743042; note: nearly all actives have a fitted effect of over 55% in size; note: potency is the fitted concentration of half-maximal effect)
In short: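 Antagonist mode: compounds plus R1881 agonist added to MDA-kb2 AR-luc cells, incubated 16 h at 37C. Luciferase reporter luminescence quantified, with multiplexed CellTiter-Fluor readout for cell viability.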

[17] = target: Androgen receptor (Homo sapiens) (UniProt P10275); experiment: qHTS assay to identify small molecule antagonists of the androgen receptor (AR) signaling pathway (AID 743035; active = well fitted inhibition curve with a large enough effect in the signal ratio in the repeat runs, not every such curve was filed as active; the % refers to the signal ratio)
In short: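 AR-bla HEK293 reporter cells; 4 h settle at 37C/5% CO2; compound + R1881 agonist, 16 h at 37C; LiveBLAzer B/G FRET substrate 2 h RT; fluorescence intensity read. qHTS format.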

[18] = target: Androgen receptor (Homo sapiens) (UniProt P10275); experiment: qHTS assay to identify small molecule agonists of the androgen receptor (AR) signaling pathway (AID 743036; active = well fitted activation curve with a large enough effect in the signal ratio in the repeat runs, with a control signal flat, not every such curve was filed as active; the % refers to the signal ratio)
In short: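 Following a 4 h settling period, AR-UAS-bla HEK293 cells were dosed with compounds for 16 h at 37C. A 2 h room-temperature incubation with LiveBLAzer B/G FRET substrate preceded the fluorescence measurement.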

Row | Structure (SMILES) | outcome [1] | Potency [2] | outcome [3] | outcome [4] | outcome [5] | Potency [6] | Potency [7] | Potency [8] | Potency [9] | Potency [10] | Potency [11] | Potency [12] | Potency [13] | Potency [14] | outcome [15] | Potency [16] | Potency [17] | outcome [18]
1 | O=[N+]([O-])c1cc(C(F)(F)F)c(Cl)c([N+](=O)[O-])c1Nc1ncc(C(F)(F)F)cc1Cl | inactive | inactive | inactive | inactive | inactive | inactive | inactive | inactive | 21900 nM (active) | 96.9 nM (active) | 137 nM (active) | 137 nM (active) | 275 nM (active) | 15400 nM (active) | – | – | – | –
2 | CCc1cccc(C)c1N(C(=O)CCl)[C@@H](C)COC | inactive | inactive | inactive | inactive | inactive | inactive | inactive | inactive | inactive | 13700 nM (active) | 19300 nM (active) | 30600 nM (active) | inactive | inactive | – | – | – | –
3 | [Cl][Hg][c]1ccccc1 | inactive | inactive | inactive | inactive | inactive | inactive | inactive | inactive | 309 nM (active) | 122 nM (active) | 172 nM (active) | 86.3 nM (active) | 1380 nM (active) | 3440 nM (active) | inactive | 969 nM (active) | – | –
4 | Cc1cc(C2CC2)nc(Nc2ccccc2)n1 | inactive | inactive | inactive | inactive | inactive | inactive | inactive | inactive | inactive | 24300 nM (active) | – | 24300 nM (active) | – | – | – | – | – | –
5 | CC(=O)[O][Pb]([c]1ccccc1)([c]1ccccc1)[c]1ccccc1 | inactive | inactive | inactive | inactive | inactive | inactive | inactive | inactive | 776 nM (active) | 154 nM (active) | – | 122 nM (active) | 549 nM (active) | 1720 nM (active) | inactive | 611 nM (active) | – | –
6 | Cc1ccc(C)c2ccccc12 | inactive | inactive | inactive | inactive | inactive | inactive | inactive | inactive | inactive | inactive | inactive | inactive | inactive | inactive | inactive | inactive | inactive | inactive
7 | CSSC | inactive | inactive | inactive | inactive | inactive | inactive | inactive | inactive | inactive | inactive | – | inactive | inactive | inactive | – | – | – | –
8 | COP(=O)(OC)Oc1ccc([N+](=O)[O-])cc1 | inactive | inactive | inactive | inactive | inactive | inactive | inactive | inactive | inactive | – | 61100 nM (active) | inactive | inactive | – | – | – | – | –
9 | CC(C)[C@@H](Nc1ccc(C(F)(F)F)cc1Cl)C(=O)OC(C#N)c1cccc(Oc2ccccc2)c1 (some centres undefined) | inactive | inactive | inactive | inactive | inactive | inactive | inactive | inactive | inactive | inactive | inactive | inactive | inactive | inactive | – | – | – | –
10 | N#CC(C#N)=NNc1cccc(Cl)c1 | inactive | inactive | inactive | inactive | inactive | inactive | inactive | inactive | 6920 nM (active) | 2730 nM (active) | 2730 nM (active) | 2430 nM (active) | 2450 nM (active) | 4860 nM (active) | inactive | 1930 nM (active) | – | –
11 | CN1C(=O)[C@@H](NC(=O)c2cc3ccccc3[nH]2)N=C(c2ccccc2)c2ccccc21 | inactive | inactive | inactive | inactive | inactive | inactive | inactive | inactive | inactive | 10600 nM (active) | – | 18800 nM (active) | inactive | inactive | – | – | – | –
12 | CC(C)C(Nc1ccc(C(F)(F)F)cc1Cl)C(=O)OC(C#N)c1cccc(Oc2ccccc2)c1 (centres undefined) | inactive | inactive | inactive | inactive | inactive | inactive | inactive | inactive | inactive | inactive | inactive | inactive | inactive | inactive | – | – | – | –
13 | [Cl-].[Cl-].[Cl-].[Yb+3] | inactive | inactive | inactive | inactive | inactive | inactive | inactive | inactive | inactive | inactive | inactive | inactive | inactive | – | – | – | – | –
14 | CC(=O)[O-].CC(=O)[O-].O.O.[Zn+2] | inactive | inactive | inactive | inactive | inactive | inactive | inactive | inactive | inactive | inactive | inactive | inactive | inactive | inactive | – | – | – | –
15 | CC(=O)[O-].CC(=O)[O-].O.O.O.[Pb+2] | inactive | inactive | inactive | inactive | inactive | inactive | inactive | inactive | inactive | inactive | inactive | – | inactive | – | – | – | – | –
